# Measured values reported in PubChem BioAssay AID492947 (National Center for Advancing Translational Sciences (NCATS), 2010).
# Among all 330,000 compounds or so, about 80 (0.02%) were called active. A call without a number means that no potency is given here. Calls come from the whole dose curve; as a rule, active = well fitted activation curve with a large enough effect; inconclusive = small, poorly fitted or top-dose-only effect; inactive = flat fitted curve, though single readings scatter. The sample as a whole holds a higher share of actives than the screen did. Square brackets hold non-standard residues; d marks the D form. Peptide text beside a SMILES is read from it. * marks the point of attachment. PhAc = O=C(Cc1ccccc1)*
# Target: Beta-2 adrenergic receptor (Homo sapiens) (UniProt P07550)
# Assay: qHTS assay of beta-arrestin-biased ligands of beta2-adrenergic receptor; note: nearly all actives have a fitted effect of over 65% in size
# Settings: beta-arrestin recruitment to beta2AR, cell-based reporter; series mostly up to 46.1 µM
# Source text: NIH Molecular Libraries Probe Production Network [MLPCN]
# NIH Chemical Genomics Center [NCGC]
# PI: Bryan Roth and Bob Lefkowitz
# The concept of biased agonism is an emerging concept of molecular pharmacology which proposes that seven transmembrane receptors (7TMRs) or G protein-coupled receptors (GPCRs), exist in multiple signaling conformations and complexes and that ligands (either agonists or antagonists) can induce signaling biased responses for distinct signal transduction cascades.
# Furthermore, accumulating evidence over the last decade has drawn attention to a novel function of beta-arrestins as signal transducers that scaffold various signaling molecules upon activation of 7TMRs. […] This beta-arrestin-biased signaling presumably leads to distinct physiological outcomes from those by G protein activation.
# Additionally, the active receptor conformations which […] on this beta-arrestin signaling are likely different from those activating G protein signaling
# The goal of this screening project will be to discover and optimize novel beta-arrestin-biased ligands for beta2-AR signaling. A luminescent cell-based assay for beta2-AR-mediated agonism, known as the Tango assay, has been validated in which ligand binding of a recombinant beta2-AR and subsequent recruitment of a recombinant beta-arrestin lead to the release of the transcriptional activator tTA, which upregulates transcription of a tTA-responsive luciferase gene. […] Compounds were screened as a concentration-titration series that ranged from 46 microM to 0.6 nM.
# NCGC Assay Protocol Summary:
# Tango cells were dispensed into white, solid, tissue-culture-treated 1536-well plates at 1500 cells/well in DMEM, containing 1% fetal bovine serum (FBS). Then, 23 nL of compounds or DMSO were delivered to each well using a pin tool. Plates were incubated at 37 degrees C, 5% CO2 for 18 hr. Then 2.5 uL luminescent substrate mix (in-house prepared: 150 mM Tris-Cl, pH 7.6, 3 mM MgCl2, 1% Triton X-100, 5 mM DTT, 0.5 mM CoA, 0.15 mM ATP, 0.44 mM D-luciferin, final concentrations) was added to each well. Plates were then incubated for 15 minutes at room temperature, and subsequently measured on a ViewLux plate reader for luminescent signal using a clear filter with a 10 second exposure and 2x binning. The %Activity was determined from the corrected luminescence values.
# Concentration-response curves were fitted to the signals arising from the resulting luminescence. The concentration-effect curves were then classified based on curve quality (r2), response magnitude and degree of measured activity, and compounds were subsequently categorized based on their curve class.
# Keywords: biased agonism, beta2-AR, beta-arrestin, GPCR, 7TMR, Tango, luminescence, MLSMR, MLPCN, NIH Roadmap, qHTS, NCGC
# Potency is the fitted concentration of half-maximal effect.
# Beta-2 adrenergic receptor (Homo sapiens), sequence (P07550 whole entry, looked up): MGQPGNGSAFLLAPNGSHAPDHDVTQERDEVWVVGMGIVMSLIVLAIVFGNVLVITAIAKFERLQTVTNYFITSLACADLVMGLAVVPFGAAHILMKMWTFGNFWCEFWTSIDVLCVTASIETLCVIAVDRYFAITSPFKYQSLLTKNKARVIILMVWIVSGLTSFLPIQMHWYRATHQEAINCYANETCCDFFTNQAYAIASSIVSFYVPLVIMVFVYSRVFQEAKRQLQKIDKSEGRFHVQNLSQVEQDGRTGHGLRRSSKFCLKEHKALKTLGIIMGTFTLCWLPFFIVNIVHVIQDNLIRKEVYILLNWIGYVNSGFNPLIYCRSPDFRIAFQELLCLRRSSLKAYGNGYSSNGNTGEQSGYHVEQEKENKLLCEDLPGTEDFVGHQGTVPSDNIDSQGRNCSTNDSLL
row,SMILES,Potency
1,CCCCOC(=O)Nc1nccs1,inactive
2,CC1CCC2(CC1)NC(=O)N(Cc1nnc(-c3cccs3)o1)C2=O (stereo not drawn),inactive
3,CC(OC(=O)CNS(=O)(=O)/C=C/c1ccccc1)C(=O)Nc1ccc(S(=O)(=O)N2CCCC2)cc1 (stereo not drawn),inactive
4,O=C(CN(Cc1ccccc1)C(=O)c1ccc2c(c1)OCCO2)NCc1ccc2c(c1)OCO2,inactive
5,COC(=O)c1cccc(NC(=O)CN2CCC(NC(=O)c3cc(OC)c(OC)c(OC)c3)CC2)c1,inactive
6,COc1ccc(CNS(=O)(=O)c2cc3c4c(c2)CCN4C(=O)CC3)cc1,inactive
7,Cc1ccccc1N1CCN(C2CCCN(C(=O)c3cn4c(C)cccc4n3)C2)CC1 (stereo not drawn),inactive
8,Cc1noc(C)c1C(=O)OCC(=O)N1CCN(S(=O)(=O)c2ccc3ccccc3c2)CC1,inactive
9,COc1ccc(OC)c(CNC(=O)c2cc(=O)[nH]c3ccc(S(=O)(=O)N4CCCC4)cc23)c1,inactive
10,Cc1cc(S(=O)(=O)c2cc3ccc(O)c(C)c3oc2=O)ccc1F,inactive
11,COc1ccc(C(C)=O)cc1CN1C(=O)NC2(CCCCC2C)C1=O (stereo not drawn),inactive
12,COC(=O)C1(C)NC(c2ccc(C)cc2)C2C(=O)N(c3ccc(F)cc3)C(=O)C21 (stereo not drawn),inactive
13,O=C(Cc1ccc(Cl)cc1)NC(=S)Nc1ccccc1O,inactive
14,CC(C)C[C@@H](NC(=O)[C@H]1CCCN1C(=O)Cc1ccccc1)C(N)=O (PhAc-[dP]-[dL]-NH2),inactive
15,Cc1ccc(C2(C)NC(=O)N(CC(=O)N3CC(=O)Nc4ccccc43)C2=O)cc1 (stereo not drawn),inactive
16,NS(=O)(=O)c1cc2c(cc1Cl)NC(C(Cl)Cl)NS2(=O)=O (stereo not drawn),inactive
17,C=C1CCN([C@H](C(=O)NCc2cc(OC)c(OC)c(OC)c2)C(C)C)S(=O)(=O)c2ccccc21,inactive
18,Cc1ccccc1CCNC(=O)C1CCC(=O)N(Cc2ccc(Cl)cc2)C1 (stereo not drawn),inactive
19,COC(=O)c1ccc(-c2c(-c3ccccc3)ncc3cc(OC)c(OC)cc23)cc1,inactive
20,COc1ccc(CC(NC(C)=O)C(=O)NC2CCN(C(=O)C3CC3)CC2)cc1OC (stereo not drawn),inactive
21,O=S(=O)(NC1CCCCC1)c1ccc(F)c2ccccc12,inactive
22,N#C/C(=C\c1cccnc1)C(=O)Nc1ccc(SC(F)F)cc1,inactive
23,CN(CC(=O)Nc1ccc(F)c(F)c1F)C(=O)Cn1cnc2c1c(=O)n(C)c(=O)n2C,inactive
24,COc1ccc2c(c1)CCc1cn3ncc(C#N)c3nc1-2,inactive
25,O=C(COc1ccc(Cl)cc1)NCc1nnc(SCC(=O)NCC2CCCO2)o1 (stereo not drawn),inactive
26,CSCC[C@H](NC(=O)NC1CCCC1)C(=O)O,inactive

row,SMILES,Potency
1,NC1=NC2(CCCCC2)N(c2ccc(F)cc2F)C(N)=N1,inactive
2,C/C=C/C(=O)Nc1nnc(C(C)C)s1,inactive
3,CN(C(=O)CSc1nnc(-c2ccc(C(C)(C)C)cc2)n1C)C1CCS(=O)(=O)C1 (stereo not drawn),inactive
4,O=C(Oc1ccc(Br)cc1C(=S)N1CCOCC1)c1cccc([N+](=O)[O-])c1,inactive
5,COc1ccc2ccccc2c1CNCc1ccccn1,inactive
6,Cc1ccc(CN2CCN(Cc3ccc(OCCO)cc3)CC2CCO)o1 (stereo not drawn),inactive
7,C[C@H]1COC(=O)[C@H](CC(=O)OC(C)(C)C)C/C=C\C[C@@H](CC(=O)N[C@H](CO)Cc2ccccc2)C(=O)N1,inactive
8,CCn1ccnc1CN1CCCC(C(=O)c2ccc3c4c(cccc24)CC3)C1 (stereo not drawn),inactive
9,C=CCn1c(SCC(=O)NC23CC4CC(CC(C4)C2)C3)nc(O)cc1=O,inactive
10,O=C(CCNC(=O)c1ccccc1Cl)NN=Cc1ccco1,inactive
11,Cc1cccc(C(=O)NNC(=O)CSc2nnc(C(C)C)n2C)c1,inactive
12,CCOC(=O)C1CCN(C(=O)COC(=O)C2CCN(S(=O)(=O)c3ccc4c(c3)OCCO4)CC2)CC1,inactive
13,Cc1ccccc1NC(=O)C(C)OC(=O)CCC(=O)N(CC(C)C)c1c(N)n(CC(C)C)c(=O)[nH]c1=O (stereo not drawn),inactive
14,CC1(C)CC(=O)C(C=NCc2cccnc2)=C(O)C1,inactive
15,Cc1cc(NC(=O)CSc2nccn2-c2ccc([N+](=O)[O-])cc2)no1,inactive
16,COc1ccc(N=Nc2c(-c3ccc(OC)cc3)[nH]oc2=O)cc1,inactive
17,COc1ccc(NC(=O)Cn2c(-c3ccc(OC)cc3)cn(-c3ccc(C)cc3)c2=O)cc1,inactive
18,CCOc1ccc2c(c1)c(=O)c(S(=O)(=O)c1ccc(C)cc1)cn2CC,inactive
19,COCCn1c(SCC(=O)Nc2cc(OC)ccc2OC)nc2c(c1=O)SC(C)C2 (stereo not drawn),inactive
20,O=C(COC(=O)Cc1ccc(Br)cc1)Nc1ccc(N2CCOCC2)cc1,inactive
21,COc1cc(C2C3=C(CCCC3=O)OC3=C2C(=O)CCC3)ccc1OCC(=O)Nc1ccccc1,inactive
22,CC1CC1C(=O)OCC(=O)Nc1cccc(F)c1 (stereo not drawn),inactive
23,O=C(CCn1nnnc1CN1CCOCC1)N1CCC(c2ccccc2Cl)C1 (stereo not drawn),inactive
24,COc1ccccc1CNS(=O)(=O)CC12CCC(CC1=O)C2(C)C (stereo not drawn),inactive
25,CCOC(=O)C1CCN(Cc2coc3ccc(Cl)cc3c2=O)CC1,inactive
26,O=C(Cn1nnc2ccccc2c1=O)Nc1cc(C(F)(F)F)ccc1N1CCOCC1,inactive

row,SMILES,Potency
1,C[C@H](CO)N1C[C@H](C)[C@@H](CN(C)C(=O)Nc2ccc3c(c2)OCO3)Oc2c(cccc2N(C)C)C1=O,inactive
2,CNc1nccc(-c2ccc(Cl)cc2)c1C#N,inactive
3,NC(=O)c1ccsc1NC(=O)COC(=O)Cc1n[nH]c(=O)c2ccccc12,inactive
4,Cc1ccc(NC(=O)CS(=O)CC(=O)N(c2ccccc2)C(C)C(=O)NC2CCCC2)cc1 (stereo not drawn),inactive
5,CCn1c(CC(=O)Nc2ccc(C)cc2)nnc1SCC(=O)Nc1nc(C)cs1,inactive
6,CC1(C)O[C@H]2CC(=O)OCC23[C@H]2CC[C@@]4(C)[C@H](c5ccoc5)OC(=O)[C@H]5O[C@]54[C@]2(C)C(=O)C[C@@H]13 (stereo partly drawn),inactive
7,OC(COCC1COc2ccccc2O1)CN1CCN(c2ccc(F)cc2)CC1 (stereo not drawn),inactive
8,COc1cc(NC(=O)c2ccc(-c3csc(C)n3)cc2)c(OC)cc1Cl,inactive
9,Cc1ccccc1-n1nc(C)c2c1N=C1C(Cl)=CC(Cl)=CN1C2c1ccc(C(=O)O)cc1 (stereo not drawn),inactive
10,O=C(CSc1ccc(-c2ccc(-n3cccn3)cc2)nn1)Nc1ccc([N+](=O)[O-])cc1,inactive
11,CCOCCCNC(=O)c1cn(CC(C)C)c(=O)c2c1c1ccccc1n2C,inactive
12,O=C(COc1ccccc1Cl)Nc1ccc(C(=O)c2ccc(C(=O)O)cc2)cc1,inactive
13,CCOc1ccc(OCC)c(NC(=O)CSc2nnc(Cn3cnc4ccccc43)n2C)c1,inactive
14,COc1ccc(NC(=O)C2CCC(CNS(=O)(=O)c3csc(C(N)=O)c3)CC2)cc1OC (stereo not drawn),inactive
15,Cc1ccc(C(=O)N2CC(=O)Nc3ccc(F)cc3C2c2ccc(F)cc2)cc1 (stereo not drawn),inactive
16,[O-][N+]12CCCCC1CCCC2CO (stereo not drawn),inactive
17,O=C1CSc2ccc(S(=O)(=O)NCc3ccccc3)cc2N1,inactive
18,Cc1nn(-c2ccccc2)c2sc(C(=O)N(Cc3ccco3)C(C)C(=O)NC(C)(C)C)cc12 (stereo not drawn),inactive
19,CCN1CCCC1CNC(=O)Cn1cnc2ccc(S(=O)(=O)N3CCC(C)CC3)cc2c1=O (stereo not drawn),inactive
20,CCOC(=O)Cc1ncccc1C(=O)Nc1ccc(OC(F)(F)F)cc1,inactive
21,CCOC(=O)Cn1c(O)c(N=NC(=O)CNC(=O)Cc2ccccc2)c2ccccc21,inactive
22,Cc1cc(Cl)ccc1NC(=S)N1CCC(C(N)=O)(N2CCCCC2)CC1,inactive
23,COc1ccc(S(=O)(=O)N(C)CC(=O)N2CCCC2)cc1Cl,inactive
24,COc1ccc([N+](=O)[O-])cc1NC(=O)C(C)OC(=O)C1c2ccccc2Oc2ccccc21 (stereo not drawn),inactive
25,O=C(NCCc1ccc(C(F)(F)F)cc1)c1ccc2c(c1)OCO2,inactive
26,CC1CCC(C(C)C)C(=O)/C1=C\c1ccc(NC(=O)CCC(=O)O)cc1 (stereo not drawn),inactive

row,SMILES,Potency
1,COc1ccccc1OCc1ccc(C(=O)NC(C)c2ccccc2)o1 (stereo not drawn),inactive
2,CCSc1nc2c(c(=O)[nH]1)C(c1cccnc1)C(C(=O)OC(C)C)=C(C)N2 (stereo not drawn),inactive
3,COc1ccccc1OCCn1c(SCC(N)=O)nc2ccccc21,inactive
4,O=C(Nc1c(-c2ccccc2)nc2c(Br)cc(Br)cn12)c1ccco1,inactive
5,COc1ccc(Cl)cc1S(=O)(=O)N1CCC(O)(c2ccc(Cl)cc2)CC1,inactive
6,CC(C)(C)CC(C)(C)NCC(O)COCCOc1ccc(Br)cc1 (stereo not drawn),inactive
7,CCCn1c(C(Cc2ccccc2)NC(=O)COC)nc2ccccc21 (stereo not drawn),inactive
8,CC12C(=O)N(c3ccccc3)C(=O)C1C(c1ccccc1)N1CCCN12 (stereo not drawn),inactive
9,Cc1nc2scc(-c3cccs3)c2c(=O)n1N,inactive
10,Cc1ccc(C(C(=O)NCC2CCCO2)N(C(=O)c2snc(C(N)=O)c2N)c2ccc(C(C)C)cc2)o1 (stereo not drawn),inactive
11,CC1CC(c2ccccc2)n2nc(NC(=O)c3cccs3)nc2N1 (stereo not drawn),inactive
12,CCOC(=O)c1c(-c2cccc(N)c2)cn2ccccc12,inactive
13,COC/C=C/C1=CC2=CC(=O)C(C)(OC(=O)CCC(=O)OC)C(=O)C2=CO1 (stereo not drawn),inactive
14,CC1CN(CCCOc2ccccc2-c2ccccc2)CC(C)O1 (stereo not drawn),inactive
15,Oc1ccc(N=Cc2sc3ccccc3c2Cl)cc1,13 µM (active)
16,COc1ccc(C(=O)N(CCN2CCOCC2)CC(=O)NC2CCCC2)cc1OC,inactive
17,CCc1cccc(C)c1NC(=O)COC(=O)CC1CCCC1,inactive
18,O=C(Nc1cc(-c2nn(CC(=O)N3CCCCC3)c(=O)c3ccccc23)ccc1N1CCOCC1)c1ccc(Cl)cc1,inactive
19,CCCCN=C1N/C(=C\c2ccco2)C(=O)N1c1ccccc1,inactive
20,CCN(Cc1ccccc1)C(=O)CSc1nc(C)cc2c1C(=O)OC2,inactive
21,C=CCNC(=S)N/N=C/c1ccc(OCc2ccccc2)cc1,inactive
22,Cc1ccc(NC(=O)CN(C)C(=O)COC(=O)c2nccnc2N)cc1,inactive
23,CC(C)C(c1nnnn1C(C)(C)C)N1CCN(Cc2cccnc2)CC1 (stereo not drawn),inactive
24,CC(OC(=O)CN1C(=O)c2ccccc2C1=O)C(=O)c1ccccc1 (stereo not drawn),inactive
25,CCCOc1ccc(-c2c(C(=O)N/N=C/c3ccco3)nnn2-c2nonc2N)cc1,inactive
